In all, about 1,200 compounds went through this assay and about 210 (18%) were called active. These entries were drawn from the full list. Values without a mark were called inactive. Rule as the data show it: active = inhibition above about 30%; inactive = the rest.
Assay: fluorescence readout artefact check – biochemical, HTRF, uHTS, artefact control for SUMOylation inhibitor project, confirmation (AID 2069)
Settings: HTRF interference counterscreen, at 35 µM, stronger effect = higher value

Compared with `CCc1nn(CC(=O)NC(C)CCc2ccccc2)c(=O)c2cc3cc(F)ccc3n12` (centres undefined), `O=C(Cn1nnc2ccccc21)NCc1ccccc1` is lower in inhibition: 16.4% for the first, -8.55% for the second.

Going from `COc1cccc(NS(=O)(=O)c2ccc3c(c2)C2C=CCC2C(c2ccc(C(=O)O)cc2)N3)c1` (centres undefined) to `O=C(O)c1ccc(NS(=O)(=O)c2ccc3c(c2)C2C=CCC2C(c2ccccc2F)N3)cc1` (centres undefined), the inhibition falls from 8.05% to 3.15%.

Compared with `CCc1ccc(NC(=O)NNC(=O)c2cc3ccccc3cc2O)cc1`, `Cc1ccc(S(=O)(=O)NNC(=O)Nc2cccc3ccccc23)cc1` is lower in inhibition: 8.2% for the first, 4.05% for the second.

First: N#Cc1c(-c2cccs2)nc(SCc2ccc(Cl)cc2)[nH]c1=O
Second: N=C1/C(=C/c2cccn2Cc2ccc(Cl)cc2)C(=O)N=C2SC=CN12
The inhibition of the first is higher: 21.6% for the first, 18.8% for the second.

Compared with `NC(=O)C1CCN(C2=C(NS(=O)(=O)c3ccc(Cl)cc3)C(=O)c3ccccc3C2=O)CC1`, `CC1CCN(C2=C(NS(=O)(=O)c3ccc(Br)cc3)C(=O)c3ccccc3C2=O)CC1` is higher in inhibition: -20.8% for the first, 7.4% for the second.

Compared with `COc1ccc(CNC(=O)c2c(N)n(CCCN3CCOCC3)c3nc4ccccc4nc23)cc1`, `COCCn1c(N)c(C(=O)NCc2cccs2)c2nc3ccccc3nc21` is higher in inhibition: 17.5% for the first, 28.6% for the second.

Compared with `C=CCn1c(N)c(C(=O)Nc2cccc(C)c2)c2nc3ccccc3nc21`, `C=CCn1c(N)c(C(=O)Nc2ccccc2)c2nc3ccccc3nc21` is higher in inhibition: 6.4% for the first, 20.9% for the second.

Going from `COCCn1c(N)c(C(=O)OCc2ccccc2)c2nc3ccccc3nc21` to `Nc1c(C(=O)NCc2ccco2)c2nc3ccccc3nc2n1CCc1ccccc1F`, the inhibition falls from 16% to 15.7%.

Compared with `O=C(Nc1cccc2cccc(NC(=O)c3ccco3)c12)c1ccco1`, `CC(=O)c1cccc(NC(=S)Nc2cccc3ccccc23)c1` is higher in inhibition: -6.45% for the first, 0.85% for the second.

Compared with `NS(=O)(=O)c1ccc(NC2=CC(=O)C(=O)c3ccccc32)cc1`, `CC(=O)Nc1ccc(NC2=C/C(=N/S(=O)(=O)c3cccs3)c3ccccc3C2=O)cc1` is lower in inhibition: 9.2% for the first, -7.75% for the second.

Going from `Oc1cccc2c(NC(=S)Nc3ccc(SC(F)F)cc3)cccc12` to `C/C(=N\NC(=O)c1cc(O)ccc1O)c1cccc(NC(=O)c2ccc(Cl)cc2)c1`, the inhibition falls from -6.1% to -7.9%.

Compared with `O=C(CCCN1C(=O)/C(=C/c2ccco2)SC1=S)Nc1ccccc1C(=O)O`, `CCOc1ccc(/C=C2/SC(=S)N(CCC(=O)Nc3ccc(C(=O)O)cc3)C2=O)cc1` is higher in inhibition: 1.8% for the first, 4.55% for the second.

Going from `C/C(=N\NC(=O)CNc1cccc2ccccc12)c1ccccc1` to `O=C(NCc1ccccc1)Nc1cccn(Cc2ccccc2)c1=O`, the inhibition falls from 18% to -6.8%.

Compared with `CC(=O)N1C(=S)NC(=O)/C1=C1/C(=O)N(CC(=O)Nc2cccc(C)c2)c2ccccc21`, `O=C1/C(=C/c2coc3ccc(O)cc3c2=O)SC(=S)N1c1ccccc1` is higher in inhibition: 4.65% for the first, 4.9% for the second.

First: CCN(CC)C(=O)C1CCCN(C(=O)Nc2ccc3nsnc3c2)C1 (centres undefined)
Second: O=C(NC(=S)Nc1c(Cl)ccc2nsnc12)c1ccco1
The inhibition of the first is higher: 17.5% for the first, -7.55% for the second.

Going from `Nc1c(C(=O)NCc2ccco2)c2nc3ccccc3nc2n1CCc1ccc(F)cc1` to `CC(C)Cn1c(N)c(C(=O)NCc2cccs2)c2nc3ccccc3nc21`, the inhibition rises from 23.6% to 25.2%.

Compared with `COc1ccc(-n2c(N)c(C(=O)NCC3CCCO3)c3nc4ccccc4nc32)c(OC)c1` (centres undefined), `COc1ccccc1CCn1c(N)c(C#N)c2nc3ccccc3nc21` is lower in inhibition: 24.9% for the first, 17.6% for the second.

First: Cc1ccc(-n2c(-c3cc(-c4ccco4)[nH]n3)n[nH]c2=S)c(Br)c1
Second: COc1cc(/C=N/NC(=O)c2cc(-c3ccco3)nc3ccccc23)cc(OC)c1O
The inhibition of the first is higher: 16.4% for the first, -5.6% for the second.

Going from `CC1=C(C(=O)Nc2ccccc2)C(c2ccc(C)cc2)N=C(Nc2nc3ccccc3o2)N1` (centres undefined) to `COc1ccccc1CNC(=O)COC(=O)c1cc(-c2ccco2)nc2ccccc12`, the inhibition rises from 10.2% to 12.6%.

Compared with `CCc1ccc2c(c1)c1nc(C)sc1n2CC`, `COc1ccc2nc(NC(=O)CCc3ccc(OC)c(OC)c3)sc2c1` is higher in inhibition: 0.45% for the first, 10.8% for the second.

Compared with `Cn1c2ccccc2c(=O)n2c(=O)c3ccccc3cc12`, `CCCCn1c(NC(=O)c2ccccc2Cl)c(C#N)c2nc3ccccc3nc21` is higher in inhibition: 8.7% for the first, 20.8% for the second.

First: COc1cc(/C=C2/C(=O)N(c3ccccc3)N=C2C)ccc1OS(=O)(=O)c1ccccc1
Second: Cc1nn(-c2ccccc2)c2sc(C(=O)NNC(=O)COc3ccccc3)cc12
The inhibition of the first is lower: -23.2% for the first, 10.2% for the second.

Going from `Cc1ccc(Cn2nnnc2CN2CCC(NC(=O)C(C)(C)C)CC2)cc1` to `Cc1ccc(NC(=O)Cn2c(=O)oc3cc(S(=O)(=O)N4CCC(C)CC4)ccc32)cc1C`, the inhibition falls from 5.15% to -3.55%.

First: Cc1ccc(S(=O)(=O)N2CCCCC2)cc1NC(=O)COC(=O)c1c(F)cccc1F
Second: Cc1cnc(C(=O)OCC(=O)c2ccc(F)cc2)cn1
The inhibition of the first is lower: -11.4% for the first, -5.75% for the second.

Compared with `Cc1nn2c3c(cnc2c1-c1ccc(Cl)cc1)C(=O)CC(c1ccco1)C3` (centres undefined), `Cc1oc(-c2ccc(F)cc2)cc1-c1nn2c(-c3ccoc3C)nnc2s1` is lower in inhibition: -0.9% for the first, -3.45% for the second.

First: CC(C)c1ccc(S(=O)(=O)/N=C2/C=CC(=O)c3ccccc32)cc1
Second: COC(=O)c1ccccc1NC1=C/C(=N\S(=O)(=O)c2cccs2)c2ccccc2C1=O
The inhibition of the first is higher: 11.3% for the first, 1.7% for the second.

Going from `CCC(C)n1c(NC(=O)c2ccccc2)c(C#N)c2nc3ccccc3nc21` (centres undefined) to `C=CCn1c(NC(=O)c2ccccc2Cl)c(C#N)c2nc3ccccc3nc21`, the inhibition rises from 11.8% to 28.9%.

Going from `N#Cc1c(N)n(CCOC(=O)c2ccc(Cl)cc2)c2nc3ccccc3nc12` to `CCCCCn1c(N)c(C#N)c2nc3ccccc3nc21`, the inhibition rises from 10.8% to 16.7%.

Going from `O=[N+]([O-])c1c(NCCCO)cc(Sc2nc3ccccc3s2)c2nonc12` to `NC(=O)CC(NC(=O)Cc1ccc(Br)cc1)c1ccc(NCCOc2ccccc2)c([N+](=O)[O-])c1` (centres undefined), the inhibition rises from 3.25% to 7.3%.

Compared with `Cc1c(C(=O)c2ccc(F)cc2F)c2ccccn2c1CCC#N`, `Cc1c(C(=O)Nc2ccc(F)cc2)cn2c(nc3ccccc32)c1C#N` is higher in inhibition: 17.8% for the first, 19.4% for the second.

Compared with `O=C(N=Nc1c(O)[nH]c2ccc([N+](=O)[O-])cc12)c1ccccc1Cl`, `O=c1[nH]c(=S)[nH]c(O)c1N=Nc1ccc(-c2ccccc2)cc1[N+](=O)[O-]` is higher in inhibition: 7.65% for the first, 16.1% for the second.

First: CN(C)c1ccc(NC(=O)c2sc(SCC(=O)Nc3ccc(Br)cc3)nc2N)cc1
Second: COc1cccc(NC(=O)Nc2nnc(-c3ccccc3SCc3ccccc3)s2)c1
The inhibition of the first is higher: 8.25% for the first, 2.35% for the second.

Compared with `Cc1nn(-c2ccccn2)c2c1C(=O)C(Br)CC2` (centres undefined), `COc1ccc(C=Nc2cccc3ncccc23)cc1` is lower in inhibition: -0.05% for the first, -4.65% for the second.

Going from `Cc1ccc(C)c(OCC(=O)Nc2nonc2NC(=O)COc2cc(C)ccc2C)c1` to `CCOc1ccc(/C=N/NC(=O)c2cc(-c3ccco3)nc3ccccc23)cc1`, the inhibition rises from -13.6% to 15.3%.

First: O=[N+]([O-])c1ccc(N2CCN(CCO)CC2)c2ncccc12
Second: N#CC(c1nc2ccccc2nc1N1CCCC1)S(=O)(=O)c1ccccc1 (centres undefined)
The inhibition of the first is lower: -19.1% for the first, 1.75% for the second.

Compared with `O=[N+]([O-])c1ccc(O)c(/C=N/NC(=S)Nc2ccc(Cl)cc2Cl)c1`, `Cc1c(NC(=S)N/N=C/c2cc([N+](=O)[O-])ccc2O)c(=O)n(-c2ccccc2)n1C` is higher in inhibition: -23.9% for the first, 11.2% for the second.

Going from `Cc1ccc(/C=C2/SC(=S)N(c3ccc(S(=O)(=O)Nc4nccs4)cc3)C2=O)cc1` to `COc1cc(=O)n(C)c2c(OCC3OC(C)(C)OC3(C)C)cccc12` (centres undefined), the inhibition rises from -9.3% to 2.3%.

With `CC(=O)c1ccc2c(c1)C1C=CCC1C(C(=O)O)N2` (centres undefined) the inhibition was 70.7% (active).
In the case of `CC(C)(C)OC(=O)c1c(N)n(CCCN2CCCC2=O)c2nc3ccccc3nc12`, the inhibition is reported as 41.4% (active).
In the case of `C=CCn1c(N)c(C(=O)OC(C)(C)C)c2nc3ccccc3nc21`, the inhibition is reported as 32.7% (active).
With `COCCn1c(N)c(C(=O)NCC2CCCO2)c2nc3ccccc3nc21` (centres undefined) the inhibition was 42.4% (active).
In the case of `C=CCn1c(N)c(C(=O)NCC2CCCO2)c2nc3ccccc3nc21` (centres undefined), the inhibition is reported as 42.5% (active).
With `CC(C)Cn1c(N)c(C(=O)NCC2CCCO2)c2nc3ccccc3nc21` (centres undefined) the inhibition was 34% (active).
In the case of `COCCn1c(N)c(C#N)c2nc3ccccc3nc21`, the inhibition is reported as 43.9% (active).
In the case of `CN(C)CCCn1c(N)c(C#N)c2nc3ccccc3nc21`, the inhibition is reported as 39.2% (active).
In the case of `CCCCn1c(NC(C)=O)c(C#N)c2nc3ccccc3nc21`, the inhibition is reported as 33% (active).
For `CN(CCC#N)C(=O)COC(=O)c1c2c(nc3ccccc13)/C(=C/c1ccco1)CC2`, the inhibition was 36.5% (active).
For `O=[N+]([O-])c1cc(Cl)cc(/C=N/NC(=S)Nc2ccc(S(=O)(=O)N3CCOCC3)cc2)c1O`, the inhibition was 80.5% (active).
With `CCOc1ccc(C2C=C(c3ccccc3)Nc3ncnn32)cc1` (centres undefined) the inhibition was 50.8% (active).
In the case of `O=c1c(-c2c(O)cc(O)c3c(=O)cc(-c4ccc(O)cc4)oc23)c(-c2ccc(O)cc2)oc2cc(O)cc(O)c12`, the inhibition is reported as 35.6% (active).
For `COc1ccc(/C=C/c2cc(C(=O)O)c3ccccc3n2)cc1`, the inhibition was 68.2% (active).
For `O=C1/C(=C/c2ccco2)Oc2c1ccc(O)c2CN1CCCCC1`, the inhibition was 37.6% (active).

From PubChem BioAssay AID2069 (Sanford-Burnham Center for Chemical Genomics, 2009)
